Source: PubChem BioAssay (NCI)
This is part of a sample that, as a whole, favours compounds with a hit. Of some 79,000 tested, about 15% had one in any assay. Active and inactive are the calls of the source. No stated cut-off is given here; in the data, active means growth inhibition above about 70%; inactive means the rest.

Columns and labels:
[1] = NCI Yeast Anticancer Drug Screen. Data for the rad52 strain (AID 147);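 further: 0% = growth of vehicle-treated control cultures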; conditions: S. cerevisiae rad52 mutant growth inhibition, stronger effect = higher value
Method in brief: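 Genetically altered yeast (DNA damage repair defect) treated with compound; inhibition calculated relative to vehicle.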

[2] = NCI Yeast Anticancer Drug Screen. Data for the wt1 strain (AID 149);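 further: 0% = growth of vehicle-treated wt1 cultures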; conditions: S. cerevisiae wt1 strain (SPY 50644) growth inhibition, stronger effect = higher value
Method in brief: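 Compounds are added to wt1 yeast cultures. Growth is then measured. Inhibition is expressed relative to vehicle-treated controls.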

[3] = NCI Yeast Anticancer Drug Screen. Data for the rad50EPP+ strain (AID 151);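 further: 0% = growth of vehicle-treated control cultures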; conditions: S. cerevisiae rad50 mutant strain, stronger effect = higher value
Method in brief: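 Strain rad50EPP+; compound exposure; % growth inhibition vs vehicle.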

[4] = NCI Yeast Anticancer Drug Screen. Data for the mgt1 strain (AID 153); conditions: S. cerevisiae mgt1 mutant growth inhibition, stronger effect = higher value
Method in brief: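 Read-out: yeast growth inhibition vs vehicle control. Strain mgt1, drawn from a panel altered in DNA damage repair or cell cycle control.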

[5] = NCI Yeast Anticancer Drug Screen. Data for the rad50 strain (AID 155);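 further: 0% = growth of vehicle-only cultures of the same strain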; conditions: S. cerevisiae rad50 strain growth inhibition, stronger effect = higher value
Method in brief: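 Inhibition values express reduced yeast growth in compound-treated cultures relative to vehicle-treated controls.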

[6] = NCI Yeast Anticancer Drug Screen. Data for the mec2-1 strain (AID 157); conditions: S. cerevisiae mec2-1 strain, stronger effect = higher value
Method in brief: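 Cells of the genetically defined mec2-1 yeast strain are incubated with test compound. Inhibition of growth is calculated against vehicle-treated controls.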

[7] = NCI Yeast Anticancer Drug Screen. Data for the rad14 strain (AID 159);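 further: 0% = growth of vehicle-treated control cultures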; conditions: S. cerevisiae rad14 strain growth inhibition, stronger effect = higher value
Method in brief: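 A mutant yeast strain defective in DNA damage repair is treated with compound; inhibition of its growth is scored against untreated, vehicle-exposed cultures.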

[8] = NCI Yeast Anticancer Drug Screen. Data for the sgs1 mgt1 strain (AID 161);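 further: 0% = growth of cultures given vehicle only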; conditions: S. cerevisiae sgs1 mgt1 strain, stronger effect = higher value
Method in brief: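 Test agents were incubated with a DNA-repair-mutant yeast strain. Growth was then read and compared against vehicle-treated controls.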

[9] = NCI Yeast Anticancer Drug Screen. Data for the cln2 rad14 strain (AID 165);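 further: 0% = growth equal to vehicle treated cultures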; conditions: S. cerevisiae cln2 rad14 strain, stronger effect = higher value
Method in brief: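 The screen exposed genetically defined yeast (cln2 rad14) to test compounds and scored growth inhibition relative to vehicle-treated controls.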

[10] = NCI Yeast Anticancer Drug Screen. Data for the bub3 strain (AID 167); conditions: S. cerevisiae bub3 mutant strain, stronger effect = higher value
Method in brief: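 Steps: expose the mutant yeast strain to compound; grow alongside vehicle-treated cultures; measure growth; express inhibition against the vehicle cultures.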

[11] = NCI Yeast Anticancer Drug Screen. Data for the mlh1 strain (AID 171);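 further: 0% = growth of vehicle-treated control cultures of the same strain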; conditions: S. cerevisiae mlh1 strain growth inhibition, stronger effect = higher value
Method in brief: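 Yeast screen: mutant strain plus compound, growth scored against vehicle control wells.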

[12] = NCI Yeast Anticancer Drug Screen. Data for the sgs1 strain (AID 173);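 further: 0% = growth of vehicle-only control cultures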; conditions: S. cerevisiae sgs1 mutant, stronger effect = higher value
Method in brief: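 Inhibition of yeast growth served as the measure. The mutant strain was treated with each compound, and growth was normalised to cultures receiving vehicle alone.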

[13] = NCI Yeast Anticancer Drug Screen. Data for the mlh1 rad18 strain (AID 175); conditions: S. cerevisiae mlh1 rad18 strain growth inhibition, stronger effect = higher value
Method in brief: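 Compound-treated yeast growth, normalised to vehicle controls. Strain bears defined DNA repair mutations.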

[14] = NCI Yeast Anticancer Drug Screen. Data for the rad18 strain (AID 177); conditions: S. cerevisiae rad18 mutant growth inhibition, stronger effect = higher value
Method in brief: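 Inhibition values reflect reduced yeast growth compared with vehicle-treated controls, using a strain engineered with a DNA damage repair defect.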

[15] = NCI Yeast Anticancer Drug Screen. Data for the CLN2oe strain (AID 163);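 further: 0% = growth of vehicle-only control cultures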; conditions: S. cerevisiae CLN2oe strain, stronger effect = higher value
Method in brief: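 Strain altered in cell-cycle control, incubated with compound; growth compared to solvent-treated controls.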

[16] = NCI Yeast Anticancer Drug Screen. Data for the wt2 strain (AID 169);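 further: 0% = growth of vehicle-treated yeast cultures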; conditions: S. cerevisiae wt2 strain growth inhibition, stronger effect = higher value
Method in brief: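 Steps: yeast strain treated with compound; growth recorded; inhibition calculated relative to cultures given vehicle alone.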

[17] = at 5.0 µM (retest, dose inferred, filed as 0.5)
[18] = at 50.0 µM (retest, dose inferred, filed as 5.0)

Measured: growth inhibition

Cc1cc[n+](C2=C(Nc3cccc(C(F)(F)F)c3)C(=O)c3ccccc3C2=O)cc1
inactive: [1]; at 1.2 µM 5% | [1]; at 3.7 µM 5% | [1]; at 11.0 µM 7% | [1]; at 33.0 µM 21% | [1]; at 100.0 µM 55% | [2]; at 1.2 µM 0% | [2]; at 3.7 µM 2% | [2]; at 11.0 µM 4% | [2]; at 33.0 µM 7% | [2]; at 100.0 µM 12% | [3]; at 1.2 µM 7% | [3]; at 3.7 µM 9% | [3]; at 11.0 µM 12% | [3]; at 33.0 µM 29% | [3]; at 100.0 µM 30% | [4]; at 1.2 µM -1% | [4]; at 3.7 µM 0% | [4]; at 11.0 µM 1% | [4]; at 33.0 µM 10% | [4]; at 100.0 µM 12% | [5]; at 1.2 µM 2% | [5]; at 3.7 µM 3% | [5]; [17] 10% | [5]; at 11.0 µM 8% | [5]; at 33.0 µM 34% | [5]; at 100.0 µM 59% | [6]; at 1.2 µM 1% | [6]; at 3.7 µM 4% | [6]; [17] 8% | [6]; at 11.0 µM -17% | [6]; at 33.0 µM -14% | [6]; [18] 36% | [6]; at 50.0 µM 68.2% | [6]; at 100.0 µM 10% | [7]; at 1.2 µM 0% | [7]; at 3.7 µM -8% | [7]; at 11.0 µM -5% | [7]; at 33.0 µM 0% | [7]; at 100.0 µM 14% | [8]; [17] 6% | [8]; [18] 39% | [8]; at 50.0 µM 62% | [9]; [17] 6% | [9]; [18] -4% | [9]; at 50.0 µM 46.4% | [10]; at 1.2 µM 4% | [10]; at 3.7 µM 5% | [10]; [17] 1% | [10]; at 11.0 µM 9% | [10]; at 33.0 µM 13% | [10]; [18] 49% | [10]; at 50.0 µM 46.8% | [10]; at 100.0 µM 44% | [11]; at 1.2 µM 3% | [11]; at 3.7 µM -2% | [11]; at 11.0 µM 1% | [11]; at 33.0 µM 1% | [11]; at 100.0 µM 10% | [12]; at 1.2 µM 0% | [12]; at 3.7 µM -1% | [12]; at 11.0 µM 0% | [12]; at 33.0 µM 3% | [12]; at 100.0 µM 16% | [13]; [17] 3% | [13]; [18] 3% | [13]; at 50.0 µM 61.9% | [14]; at 1.2 µM 2% | [14]; at 3.7 µM -1% | [14]; at 11.0 µM 3% | [14]; at 33.0 µM 2% | [14]; at 100.0 µM 5%
active: [5]; [18] 80% | [5]; at 50.0 µM 86.8%

COc1ccc(/C=C(/C)[N+](=O)[O-])cc1
inactive: [1]; at 1.2 µM 8% | [1]; at 3.7 µM 36% | [2]; at 1.2 µM -28% | [2]; at 3.7 µM -21% | [2]; at 11.0 µM -18% | [3]; at 1.2 µM 57% | [4]; at 1.2 µM -22% | [4]; at 3.7 µM -17% | [4]; at 11.0 µM 0% | [5]; at 1.2 µM -10% | [5]; at 3.7 µM 23% | [5]; [17] 49% | [6]; at 1.2 µM -44% | [6]; at 3.7 µM -51% | [6]; [17] 16% | [6]; at 11.0 µM -34% | [7]; at 1.2 µM -20% | [7]; at 3.7 µM -25% | [7]; at 11.0 µM -24% | [7]; at 33.0 µM 69% | [8]; [17] 28% | [15]; at 1.2 µM -3% | [15]; at 3.7 µM -10% | [15]; at 11.0 µM -9% | [9]; [17] 37% | [9]; at 50.0 µM 60% | [10]; at 1.2 µM -27% | [10]; at 3.7 µM -28% | [10]; [17] 28% | [10]; at 11.0 µM -6% | [16]; at 1.2 µM -5% | [16]; at 3.7 µM -4% | [16]; at 11.0 µM -1% | [16]; at 33.0 µM 59% | [11]; at 1.2 µM -12% | [11]; at 3.7 µM -16% | [11]; at 11.0 µM -2% | [13]; [17] 22% | [14]; at 1.2 µM -14% | [14]; at 3.7 µM -8% | [14]; at 11.0 µM -17% | [14]; at 33.0 µM 42%
active: [1]; at 11.0 µM 81% | [1]; at 33.0 µM 95% | [1]; at 100.0 µM 99% | [2]; at 33.0 µM 72% | [2]; at 100.0 µM 99% | [3]; at 3.7 µM 83% | [3]; at 11.0 µM 94% | [3]; at 33.0 µM 97% | [3]; at 100.0 µM 99% | [4]; at 33.0 µM 80% | [4]; at 100.0 µM 99% | [5]; at 11.0 µM 79% | [5]; at 33.0 µM 94% | [5]; [18] 94% | [5]; at 50.0 µM 80.3% | [5]; at 100.0 µM 99% | [6]; at 33.0 µM 78% | [6]; [18] 98% | [6]; at 50.0 µM 90.3% | [6]; at 100.0 µM 99% | [7]; at 100.0 µM 99% | [8]; [18] 85% | [8]; at 50.0 µM 87.8% | [15]; at 33.0 µM 71% | [15]; at 100.0 µM 99% | [9]; [18] 94% | [10]; at 33.0 µM 93% | [10]; [18] 99% | [10]; at 50.0 µM 90.8% | [10]; at 100.0 µM 98% | [16]; at 100.0 µM 99% | [11]; at 33.0 µM 97% | [11]; at 100.0 µM 99% | [13]; [18] 99% | [13]; at 50.0 µM 81.5% | [14]; at 100.0 µM 99%
